Source: PubChem BioAssay (NCI)
Several values for one entry are separate records, joined by “and”; a condition that tells them apart may be missing. Equal values may be shown once. About 83,000 compounds went through this panel and 20% of them were active in at least one assay; those are over-represented in the sample as a whole.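 For each line, cells grew in 96-well plates with the test compound present at a single concentration for 48 hours.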 The source holds several records for some structures; these can differ, active in one and inactive in another. Activity calls are given as the source filed them. *1 amine or outer side, *2 acyl side, *3 side chain or, on linkers, in order; H or OH if unused. Where a SMILES comes first, the peptide text is derived from it. Bridges are numbered along the chain shown (N, C = ends). Roman numbers before positions name the chains, in order. [ ]: non-standard residue; d: D form. The star is where a group is joined. ξ: configuration not given here. Actinocin(1to9) = Cc1c2oc3c(C)ccc(C(=O)[*:2])c3nc-2c(C(=O)[*:1])c(N)c1=O; X5 = CCC(=O)CC1CC(C)CC(C(=O)[*:2])N1[*:1]; NMeV = CN[CH](C(=O)O)C(C)C; X4 = CCCCCCCCC(C)C(=O)*; ξD = NC(CC(=O)O)C(=O)O; Aib = CC(C)(N)C(=O)O; X6 = CC(CN(C)CCO)N*; Sar = CNCC(=O)O

system: HOP-62 NSCLC; experiment: NCI-60 one-dose screen, 48 h (100 = growth as untreated, 0 = no growth, -100 = all killed); settings: 10 µM unless noted
Experimental: Growth inhibition of the HOP-62 human Non-Small Cell Lung tumor cell line is measured as a screen for anti-cancer activity. Cells are grown in 96 well plates and exposed to the test compound for 48 hours. Compounds are tested at a single concentration, which is 10^-5 M for most compounds. The reported endpoint is percent growth (GI% or GIPRCNT), where numbers from 0 - 100% represent growth inhibition, and numbers from -100% - 0 represent cell death. For example, a value of 40 represents 60% growth inhibition. A value of 0 means no net growth occurred over the course of the experiment. A value of -40 indicates 40% of cells at the beginning of the experiment died by the end of the experiment. A value of -100 means all cells are dead at the end of the experiment.
NCI-60 Human Tumor Cell Lines Screen was performed using the standard one-dose NCI protocol, which is described in more detail at https://dtp.cancer.gov/discovery_development/nci-60/default.htm.
Compounds with GIPRCNT values below 10 were considered active. Activity score was based on GIPRCNT using the following formula: […]
Score is 0 for GIPRCNT values of 100 or above, 50 for GIPRCNT values of 0, and 100 for GIPRCNT values of -100.

| Compound | growth |
| --- | --- |
| CCCN(CCC)C(=O)c1ccc(C)cc1 | 80% (inactive) |
| CCCCCCCCCCCCCCCc1ccc(C(=O)C[n+]2ccccc2)cc1 | -99% (active) |
| CCOC(=O)NC(/C=C/c1ccccc1)NC(=O)OCC | 100% (inactive) |
| CCCCCCCCC(C)C(=O)N1CCCC1C(=O)N1C(CC(=O)CC)CC(C)CC1C(=O)NC(C)C(=O)NC(C)(C)C(=O)NC(C)(C)C(=O)NC(C(=O)NC(C)C(=O)NC(C)(C)C(=O)NC(C)(C)C(=O)NC(C)CN(C)CCO)C(C)CC (stereo not given) (X4-P[X5]A[Aib][Aib]IA[Aib][Aib]-X6; configuration not given here) | -81.5% (active) |
| CN(C)CCSC1=Nc2ccc(Cl)cc2C(c2ccccc2Cl)N(C)C1 (stereo not given) | 55.9% (inactive) |
| CCCCCCCCCCCC[S+](C)CC(=O)[O-] (stereo not given) | 38.7% (inactive) |
| COc1cc(NC(=O)C2=C(C)NC(C)=C(C(=O)Nc3cc(OC)c(Cl)cc3OC)C2c2cccc([N+](=O)[O-])c2)c(OC)cc1Cl | 43.2% (inactive) |
| O=C1C=CC(O)=CC1=P(c1ccccc1)(c1ccccc1)c1ccccc1 | 99.7% (inactive) |
| OC(c1cc(-c2ccc(C(F)(F)F)cc2)nc(C(F)(F)F)c1)C1CCCCN1 (stereo not given) | -69.8% (active) and -89.1% (active) and 57.1% (inactive) |
| O=C1/C(=C\c2ccc([N+](=O)[O-])cc2)CS(=O)(=O)C/C1=C/c1ccc([N+](=O)[O-])cc1 | -95.2% (active) |
| COc1cccc2c1C(=O)c1c(O)c3c(c(O)c1C2=O)C[C@@](O)(C(=O)CO)C[C@@H]3OC1CC(OC(C)=O)C(OC(C)=O)C(C)O1 (stereo not given in full) | -25.6% (active) |
| CCCCCCC1N=C(N)N=C(N)N1c1cccc(Cl)c1 (stereo not given) | 34.6% (inactive) |
| CCOc1ccc2c(c1)/C(=C\C=C\C1CC(C)C3CC(OCC)CCC3N1CC)CC(C)N2CC (stereo not given) | 11.6% (inactive) |
| Oc1ccc(Cl)cc1Cc1cc(Cl)ccc1O | 70.6% (inactive) |
| CCC(C)C1NC(=O)C(NC(=O)c2c3nc4c(C(=O)NC5C(=O)NC(C(C)CC)C(=O)N6CCCC6C(=O)N(C)CC(=O)N(C)C(C(C)C)C(=O)OC5C)ccc(C)c4oc-3c(C)c(=O)c2N)C(C)OC(=O)C(C(C)C)N(C)C(=O)CN(C)C(=O)C2CCCN2C1=O (stereo not given) (I: TIP[Sar][NMeV] / II: TIP[Sar][NMeV]; ester I:1-I:C, II:1-II:C; linker I:N-II:N via Actinocin(1to9); configuration not given here) | -43.6% (active) |
| c1ccc2sc(SSN3CC4CCC(CC4)C3)nc2c1 | 119% (inactive) |
| O=C(/C=C/c1ccccc1)c1ccccc1O | 103% (inactive) |
| CCN1CCCC(Nc2cc(C)nc(/N=C(/N)Nc3ccc(Cl)c(Cl)c3)n2)C1 (stereo not given) | -7.52% (active) |
| CCOC(=O)C1=NN(c2ccccc2)C(=O)/C1=C\N1C(=O)/C(=C/c2cccc(O)c2)SC1=S | 84% (inactive) |
| C/C(=N/NC(N)=S)c1ccc(C)cc1 | 87.8% (inactive) |

| Compound | growth |
| --- | --- |
| O=C(NOC(=O)c1ccccc1)c1ccccc1 | 105% (inactive) |
| COc1cc(NCc2ccc3nc(N)nc(N)c3c2C)cc(OC)c1OC (tested in a mixture with another compound) | 29.8% (inactive) |
| CN(Cc1ccccc1)c1ccc(SC#N)cc1 | 108% (inactive) |
| Cn1c(-c2ccccc2)c(/C=C/C2=[N+](C)c3ccccc3C2(C)C)c2ccccc21 | 10.2% (inactive) |
| CC(C)c1ccc(Nc2n[nH]c(=S)s2)cc1 | 99.4% (inactive) |
| NCC(=O)NC(CC(=O)O)C(=O)O (stereo not given) (H-Gly-[ξD]-OH) | 101% (inactive) |
| O=[N+]([O-])c1ccc2c(c1)Cc1ccccc1-2 | 94.8% (inactive) |
| CC(C)Nc1ccc(Nc2ccc(NC(C)C)cc2)cc1 | 76.4% (inactive) |
| CCC1CCCCN1C(=S)N/N=C(\C)c1ccccn1 (stereo not given) | 10.2% (inactive) |
| NC(CS/C(Cl)=C/Cl)C(=O)O (stereo not given) | -3.21% (active) |
| Oc1ccc2ccccc2c1N=Nc1nccs1 | 20.2% (inactive) |
| COc1ccc2c(c1OC)OCC(CN(C)C)C2=O (stereo not given) | 100% (inactive) |
| c1ccc(-c2cc3cc4ccccc4cn3c2)cc1 | 78.7% (inactive) |
| COc1ccc2nc3cc(Cl)ccc3c(NCCCCCN3CCCCC3)c2c1 | -31.6% (active) |
| CC(C)c1ccc(C(=O)OC2CCCC2)cc1 | 93.1% (inactive) |
| CC1(C)OC2C(COC(c3ccccc3)(c3ccccc3)c3ccccc3)OC(c3c[nH]c4c(N)ncnc34)C2O1 (stereo not given) | 81.6% (inactive) |
| O=C(c1ccccc1)c1ccc(O)c2ncccc12 | 38.6% (inactive) |
| CCC(C)(O)Cc1ccc(Cl)cc1 (stereo not given) | 97.1% (inactive) |
| CCc1cccc(CC)c1N1C(=O)C=CC1=O | 83.7% (inactive) |
| Cc1nn(CCO)c(C)c1N=[N+]([O-])c1c(C)nn(CCO)c1C | 88.1% (inactive) |
